# Reference: article PMC6212790, “How bacterial xenogeneic silencer rok distinguishes foreign from self DNA in its resident genome”
# In all, about 33,000 sequences were measured (“e-score”: median about -0.037, highest 2% from about 0.34 on). For the sample, the highest values were picked, then their nearest neighbours and some sequences at random.
# Biological target: T1, GST-Rok (full length) (Bacillus subtilis subsp. subtilis str. …, UniProt O34857 1-191)
# T1 sequence: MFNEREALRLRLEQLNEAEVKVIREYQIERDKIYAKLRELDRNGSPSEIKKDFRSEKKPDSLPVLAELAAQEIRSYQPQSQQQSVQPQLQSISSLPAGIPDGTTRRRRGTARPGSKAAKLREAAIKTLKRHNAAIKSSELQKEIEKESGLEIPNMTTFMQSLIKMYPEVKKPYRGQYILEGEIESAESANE
# Assay: protein binding microarray; Rok is a gene silencer of Bacillus subtilis; high values mean tight binding
# Conditions: protein: recombinant; tags: GST (pTH5325, pDEST15-Magic modified); dsDNA, one strand shown
# Procedure, shortened: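 Every oligonucleotide joins a 25-mer constant primer to a 35-mer variable part drawn from a de Bruijn sequence of order 10, so each non-palindromic 8-mer appears at least 32 times and each palindromic 8-mer 16 times. The preference for every 8-mer is reported as a unitless, rank-based enrichment score (E-score). This score spans 0.5 for the most favored 8-mer to −0.5 for the most disfavored.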
row,Sequence,binding signal
1,GGTAGAAC,0.374 E-score
2,GTCTACCA,0.0944 E-score
3,ATGCCGCA,-0.0383 E-score
4,ATAATGTG,0.201 E-score
5,AATGCACG,-0.0533 E-score
6,ACACTATA,0.245 E-score
7,CAGATATA,0.165 E-score
8,AGCAGTAT,0.015 E-score
9,TCAACCAA,-0.0239 E-score
10,AAACTAAA,0.324 E-score
11,ACTAATTG,0.184 E-score
12,CGTACTAC,0.339 E-score
13,CTGCGAGA,-0.11 E-score
14,CGTATTTA,0.261 E-score
15,AATTGACG,0.213 E-score
16,AGACTACC,0.249 E-score
17,TAGTAATA,0.408 E-score
18,GCAAAAAC,0.0325 E-score
19,AATGGGTA,0.289 E-score
20,AGCTATAT,0.337 E-score
21,ACTAACTG,0.163 E-score
22,AAAATATC,0.275 E-score

row,Sequence,binding signal
1,ACCGGTGG,-0.196 E-score
2,AACTACAT,0.419 E-score
3,TCGAAAAA,-0.0412 E-score
4,GTTATGTA,0.269 E-score
5,GTATATCA,0.208 E-score
6,AGACTGAA,0.0238 E-score
7,AGGAATGC,-0.0829 E-score
8,GAAACTTC,0.224 E-score
9,ATTAACTA,0.398 E-score
10,ACTAACTA,0.348 E-score
11,GCAACTAC,0.308 E-score
12,ACTAGTTG,0.313 E-score
13,AAAGCATT,-0.0355 E-score
14,AGTACTGC,0.114 E-score
15,GAAAATAA,0.145 E-score
16,CACATCTC,0.0106 E-score
17,TAATATAA,0.236 E-score
18,ATCTAATA,0.313 E-score
19,GTATTATA,0.35 E-score
20,ACATATAT,0.378 E-score
21,CGTCGCGC,0.0557 E-score
22,ACTATACG,0.0122 E-score

row,Sequence,binding signal
1,ATCTACTG,0.382 E-score
2,CACCAGTA,-0.00869 E-score
3,ACATAACC,0.0404 E-score
4,ATAGTAAG,0.282 E-score
5,CTTTCTAC,0.444 E-score
6,ACGTCACA,-0.0872 E-score
7,CGTAAAAA,0.0957 E-score
8,CAACTAGC,0.203 E-score
9,CCGGCGAA,-0.00971 E-score
10,GTCTACAC,-0.0482 E-score
11,GATAGAAA,0.307 E-score
12,CTCCATAC,0.166 E-score
13,ACAGTTAC,0.278 E-score
14,ACTAGTCT,0.248 E-score
15,CATCTTAG,0.118 E-score
16,GGATTGAC,-0.0238 E-score
17,CCTATAAA,0.298 E-score
18,ATGTAAAC,0.0692 E-score
19,ATAGATAC,0.331 E-score
20,AACCTTAC,0.0321 E-score
21,AAGGTTGT,-0.00326 E-score
22,GAAATGTC,0.126 E-score

row,Sequence,binding signal
1,CGTACTAG,0.0856 E-score
2,TATCGATA,0.376 E-score
3,ATACTTTA,0.239 E-score
4,AATCTACG,0.311 E-score
5,ATCAATTG,0.221 E-score
6,AGTACTAC,0.389 E-score
7,AGAAAGTC,0.121 E-score
8,ATATTATC,0.319 E-score
9,CTAAATTA,0.252 E-score
10,ACATATAC,0.289 E-score
11,GAGAAATA,0.305 E-score
12,CAAAGCTC,-0.0842 E-score
13,AAATAGTG,0.231 E-score
14,AGCTATAA,0.25 E-score
15,CGTAGATC,0.21 E-score
16,ACGAACGA,-0.116 E-score
17,CTGAGATA,0.0758 E-score
18,CCACTAAG,-0.137 E-score
19,AAGCGACT,0.0908 E-score
20,ATCGAAAT,0.357 E-score
21,TAATTATA,0.385 E-score
22,TACCATAA,0.336 E-score

row,Sequence,binding signal
1,ACATCAAG,0.00272 E-score
2,CTTACGTA,0.179 E-score
3,GCAGAAAC,-0.0153 E-score
4,AGAAGTAT,0.334 E-score
5,AGTTGCGA,0.0582 E-score
6,AACTACCA,0.432 E-score
7,CCTAACTA,0.26 E-score
8,AGCGTACT,0.0975 E-score
9,AGATGAAC,0.165 E-score
10,ATCTACCA,0.48 E-score
11,GCTCTCAA,-0.174 E-score
12,GCATATTA,0.242 E-score
13,TAACACTA,0.284 E-score
14,CGTAGAAA,0.359 E-score
15,AAGTAGAG,0.104 E-score
16,AGTAGCGA,0.181 E-score
17,ATCCTAAG,-0.0403 E-score
18,GATACATA,0.388 E-score
19,GTAATTGA,0.246 E-score
20,GGTAGGAC,0.0568 E-score
21,ATGAGGCG,-0.173 E-score
22,AACTACAA,0.34 E-score
